Screening data as filed in PubChem.
This is a sample that favours compounds with a hit; in the whole collection about 2.4% have one here.
MITF act = activators of MITF-driven TRPM1 promoter activity in SK-MEL-5 cells. SK-MEL-5 TRPM1-promoter luciferase, 24 h; % of positive control, neutral wells = 0. activation, % at 12.5 µM. 0.75% of 300,000 active. AID 588334;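 active = mean activation of at least 80% with every replicate also reaching 80%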;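 note: 0% = neutral control wells and 100% = parthenolide positive control wells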
GSIS activator = primary screen for activators of insulin secretion dependent on glucose, INS-1E cells, GLuc reporter luminescence; INS-1E GLuc reporter insulin secretion, 2-3 h; activation, % at 16.6 µM; 0.61% of 370,000 active; AID 743287;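 active = lowest replicate activation of at least 40%, so every replicate reaches that level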;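 note: 0% = median of neutral control wells and 100% = median of IBMX positive control wells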
miR122 inh = inhibitors of miR-122 in Huh7 cells; Huh7 miR-122 Renilla luciferase sensor, 48 h; neutral wells = 0, positive control = 100; activation (reporter increase), % at 12.5 µM; 0.3% of 340,000 active;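 active = mean replicate activation score at least 90 and every replicate individually at or above 90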;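 note: higher luciferase means less miR-122 activity so hits act as miR-122 inhibitors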
NSD2 inh = NSD2 (human) methyltransferase inhibition | O96028 | NSD2 peptide methylation, AlphaScreen, 120 min | inhibition, % at 12.5 µM | 0.54% of 310,000 active
Target sequence (O96028 whole entry, looked up): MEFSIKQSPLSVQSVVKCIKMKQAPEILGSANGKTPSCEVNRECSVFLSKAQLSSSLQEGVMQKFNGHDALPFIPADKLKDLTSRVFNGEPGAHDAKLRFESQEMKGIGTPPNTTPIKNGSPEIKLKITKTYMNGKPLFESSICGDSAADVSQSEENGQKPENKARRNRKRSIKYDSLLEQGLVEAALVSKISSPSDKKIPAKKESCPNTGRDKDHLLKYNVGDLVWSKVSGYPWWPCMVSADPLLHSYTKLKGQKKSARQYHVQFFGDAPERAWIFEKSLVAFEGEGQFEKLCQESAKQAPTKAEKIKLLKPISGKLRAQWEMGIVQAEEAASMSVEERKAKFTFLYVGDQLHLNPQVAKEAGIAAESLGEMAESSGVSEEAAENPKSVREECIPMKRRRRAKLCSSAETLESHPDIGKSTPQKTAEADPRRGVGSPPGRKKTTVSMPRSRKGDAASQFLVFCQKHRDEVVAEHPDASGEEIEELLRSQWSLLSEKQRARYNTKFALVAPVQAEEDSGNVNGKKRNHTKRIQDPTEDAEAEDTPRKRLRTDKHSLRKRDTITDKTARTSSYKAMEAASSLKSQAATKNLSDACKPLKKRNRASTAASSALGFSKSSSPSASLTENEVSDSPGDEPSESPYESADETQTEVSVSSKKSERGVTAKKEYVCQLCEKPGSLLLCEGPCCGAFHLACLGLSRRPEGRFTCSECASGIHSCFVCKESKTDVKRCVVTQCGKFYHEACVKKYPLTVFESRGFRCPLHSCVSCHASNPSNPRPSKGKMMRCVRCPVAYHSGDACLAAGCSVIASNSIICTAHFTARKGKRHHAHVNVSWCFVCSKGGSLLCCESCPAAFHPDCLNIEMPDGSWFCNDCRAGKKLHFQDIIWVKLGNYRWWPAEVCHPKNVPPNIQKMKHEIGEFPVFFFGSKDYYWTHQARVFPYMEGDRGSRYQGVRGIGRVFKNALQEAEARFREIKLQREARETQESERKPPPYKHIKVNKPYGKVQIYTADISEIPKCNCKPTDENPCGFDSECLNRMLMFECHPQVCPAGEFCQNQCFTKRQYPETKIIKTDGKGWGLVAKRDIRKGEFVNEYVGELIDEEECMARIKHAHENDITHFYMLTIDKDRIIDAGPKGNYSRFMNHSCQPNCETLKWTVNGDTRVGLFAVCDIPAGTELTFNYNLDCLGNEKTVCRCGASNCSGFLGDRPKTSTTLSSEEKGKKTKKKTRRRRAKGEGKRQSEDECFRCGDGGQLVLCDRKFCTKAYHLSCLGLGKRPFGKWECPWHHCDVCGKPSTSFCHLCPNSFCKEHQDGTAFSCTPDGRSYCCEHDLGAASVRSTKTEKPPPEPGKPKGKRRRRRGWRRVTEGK
Wnt bcat act = activates Wnt/beta-catenin signaling in a reporter cell assay | activator, plate reader | activation, % at 9.35 µM | 1.2% of 300,000 active | AID 743398; in the data active = activation above about 30%, passing the limit was not always enough;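 note: 0% = neutral control wells and 100% = positive control wells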
DYRK1A inh = Dyrk1A (rat) kinase inhibition; Q63470; ADP-Glo luminescence, NFATc1 peptide; inhibition, % at 12.5 µM; 0.43% of 310,000 active; AID 504441;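 note: plate controls were vehicle with enzyme for no effect and no enzyme for full effect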
Alpha artifact = interferes with AlphaScreen signal, flagging NSD2 false positives | shares compounds with NSD2 inh | AlphaScreen artifact counterscreen, preloaded methylated H4 peptide | AC35, µM (titrated, usually from 10 µM), for inactives: at the highest dose activity change, negative = signal loss | 9.4% of 1,500 active | AID 1053174; call rule not given here
Active calls of the source: *; · = not tested or not shown; [ ] = dose if it differs, or a comment. Cut-off read from the data, not from the text of the source, unless noted: active = inhibition above about 50%; inactive = the rest.

SMILES	MITF act	GSIS activator	miR122 inh	NSD2 inh	Wnt bcat act	DYRK1A inh	Alpha artifact
O=C(O)CN1C(=O)/C(=C\c2cc(Br)ccc2OCc2ccc(F)cc2)SC1=S	-1	6	·	104*	-1	2	-11%
COc1ccccc1/C=N/Nc1cc(N(C)C)nc(N(C)C)n1	-2	5	·	100*	-7	1	-3%
N=C1/C(=C\c2coc3ccccc3c2=O)C(=O)N=C2SC(c3ccncc3)=NN12	-9	-40	-5	98*	0	14	-3%
NC1(C(=O)O)CSSC1	-65	-28	·	76*	-1	0	-2%
N#Cc1ccc(-c2ccco2)nc1SCc1ccccc1	·	-4	49	55*	-1	-6	-1%
COc1ccc(NC(=O)Nc2ccc3c(c2)C(=O)N([C@H](C)CO)C[C@@H](C)[C@@H](CN(C)CC2CCCCC2)OCCCC[C@@H](C)O3)cc1	·	18	-21[16.7 µM]	·	·	·	·
CC(C)(C)c1ccc(S(=O)(=O)Nc2ccc3c(c2)COC3=O)cc1	3	-42	37	-2	-1	0	·
Cc1nc(COC(=O)c2ccc(CO)cc2)cs1	·	·	-1	-1	-7	5	·
CCN(Cc1ccccc1)Cc1c(C)[nH]c2c(C)c(C)ccc2c1=O	4	·	-6	56*	-5	7	-6%
Cc1ccc(C)c(-n2c3nc(=O)[nH]c(=O)c-3cc3cc([N+](=O)[O-])ccc32)c1	-63	·	14	60*	2	8	-8%
COc1ccc(C2CCc3cc4c(cc3C2=NOC(C)=O)OCO4)cc1OC (centres undefined)	·	·	-1	58*	1	·	-7%
CC(=O)N1CCN(c2ccccc2NC(=O)c2ccc3ccccc3c2)CC1	·	14	10	53*	5	3	-1%
Cc1cccc(C)c1OCc1nc2ccccc2[nH]1	6	-20	·	-3	-2	2	·
O=C(NNc1cc(N2CCCC2)nc(N2CCCC2)n1)c1ccc([N+](=O)[O-])cc1	-6	10	·	89*	-1	2	-2%
O=C(CSc1nccn1-c1ccc(F)cc1)NCc1ccc(F)cc1	-2	4	-1	50*	5	-2	-12%
COc1ccc(S(=O)(=O)N(C)C[C@@H]2Oc3c(NC(=O)c4ccncc4)cccc3C(=O)N([C@H](C)CO)C[C@H]2C)cc1	·	-7	-2[16.7 µM]	·	·	·	·
CCCC#Cc1ccc([C@H]2[C@H](CO)N3C(=O)CN(S(=O)(=O)Cc4ccccc4)C[C@@H]23)cc1	·	-8	·	·	·	·	·
CC(C)OCCCNC1=C(Cl)C(=O)c2ccccc2C1=O	·	-15	-7	38	18	·	·
COc1ccc(CN(C(=O)c2cccc(OC)c2)C2CCS(=O)(=O)C2)cc1 (centres undefined)	·	6	-9	52*	2	·	-3%
O=C(CSc1nc2ccccc2o1)N/N=C/c1ccc(O)c(O)c1	-8	5	-1	116*	1	24	2.2µM*
CC(=O)Nc1ccc(NC2=C/C(=N/S(=O)(=O)c3cccs3)c3ccccc3C2=O)cc1	-102	-48	7	83*	-13	10	-10%
O=C(C[C@H]1C[C@@H]2c3cc(NC(=O)Nc4ccccc4F)ccc3O[C@@H]2[C@H](CO)O1)NC1CCCCC1	·	20	1[16.7 µM]	·	·	·	·
COc1ccc(NC(=O)Nc2ccc3c(c2)CC(=O)N([C@H](C)CO)C[C@@H](C)[C@@H](CN(C)Cc2ccc(Cl)c(Cl)c2)O3)cc1	·	-17	17[16.7 µM]	·	·	·	·
C[C@H](CO)N1C[C@H](C)[C@H](CN(C)S(=O)(=O)c2ccc(F)cc2)Oc2ccc(NS(=O)(=O)c3cccs3)cc2CC1=O	·	-4	0[16.7 µM]	·	·	·	·
COc1ccc(OC)c(C(=O)Nc2c(O)ccc3ccccc23)c1	-4	·	·	52*	3	·	2%
SMILES	MITF act	GSIS activator	miR122 inh	NSD2 inh	Wnt bcat act	DYRK1A inh	Alpha artifact
O=C1C=C(NCc2ccccc2)c2ccccc2C1=O	-104	3	·	140*	13	15	-2%
CN(C)S(=O)(=O)c1cc(NC(=O)COC(=O)CCc2ccccc2)ccc1Cl	-10	-2	·	17	1	1	·
CN1C(=O)c2cc(NC(=O)c3cnccn3)ccc2OC[C@H]2O[C@@H](CC(=O)NCC3CC3)CC[C@@H]21	·	0	·	·	·	·	·
CCOc1ccc(NC(=O)CN(c2cccc(C(F)(F)F)c2)S(C)(=O)=O)cc1	·	·	65	113*	2	-5	0%
O=C(NC(=S)Nc1ccc(S(=O)(=O)N2CCCCC2)cc1)c1cccs1	-13	-1	·	-2	-1	3	·
CC(C)NC(=O)N(C)C[C@@H]1Oc2ccc(NS(=O)(=O)c3ccc(Cl)cc3)cc2C(=O)N([C@@H](C)CO)C[C@@H]1C	·	11	3[16.7 µM]	·	·	·	·
CO[C@@H]1CN(C)C(=O)c2cc(NC(=O)c3ccno3)ccc2OC[C@H](C)N(S(C)(=O)=O)C[C@@H]1C	·	-2	·	·	·	·	·
CC(C)c1ccc(NC(=O)COc2ccc(F)cc2C(=O)c2cnn(-c3ccccc3)c2)cc1	39	-32	1	0	·	1	·
O=C(O)c1cc(-c2ccco2)nn1-c1ccc(Cl)cc1	2	3	·	60*	-2	-4	-5%
C[C@@H](NC(=O)C[C@@H]1CC[C@@H]2[C@H](COC[C@H](O)CN2C(=O)Nc2cccc(Cl)c2)O1)c1ccccc1	·	-12	-1[16.7 µM]	·	·	·	·
C/C(=N\NC(=O)CSc1nc2ccccc2o1)c1cccc(O)c1	14	18	-3	-1	1	1	·
COc1ccccc1S(=O)(=O)N[C@@H]1CC[C@H](CCNC(=O)C2CCOCC2)O[C@@H]1CO	·	19	·	·	·	·	·
Cc1cc(C)cc(NC(=O)C2C3C=CC4(O3)C2C(=O)N(CCCN2CCCC2)C4C(=O)NC2CCCC(C)C2C)c1 (centres undefined)	·	-8	1	50*	-1	0	3%
CN(Cc1c(O)ccc2c1oc(=O)c1ccccc12)C1CCCCC1	16	14	-5	75*	·	29	2%
COc1cc(OC)nc(NC2OC(=O)c3ccccc32)n1 (centres undefined)	1	·	4	104*	·	0	4%
Cc1ccc(S(=O)(=O)NCC[C@H]2CC[C@@H](NC(=O)c3cccc(F)c3)[C@H](CO)O2)cc1	·	-3	·	·	·	·	·
O=C1Nc2ccc(S(=O)(=O)NCc3ccco3)c3cccc1c23	3	20	16	135*	·	16	-2%
O=C(C[C@@H]1CC[C@H]2[C@@H](COC[C@@H](O)CN2S(=O)(=O)c2ccc(Cl)cc2)O1)N[C@@H]1CCN(Cc2ccccc2)C1	·	-7	-7[16.7 µM]	·	·	·	·
COc1ccc2nc(C)cc(SCC(=O)N/N=C/c3ccc(O)c(O)c3)c2c1	0	-2	·	66*	-3	8	-13%
S=C(Nc1ccc(Oc2ccccc2)cc1)NC1CCCC1	6	-16	·	-1	-1	-2	·
CCOC(=O)c1oc2nc(C)c3c(c2c1N)CC(C)(C)OC3	·	·	2	-1	·	-2	·
